Common to all, as to test: NCI-60 one-dose screen, 48 h (100 = growth as untreated, 0 = no growth, -100 = all killed)
Holding throughout (conditions): 10 µM unless noted

Test [1] has as its system DU-145 prostate.
For test [2], the system named is MALME-3M melanoma.
Test [3] has as its system MDA-MB-231 breast.
Test [4] concerns RXF 393 renal.
Test [5] deals with SF-295 CNS.
The test system of test [6] is SF-539 CNS.
Test [7] deals with UACC-257 melanoma.
Test [8] has as its system M14 melanoma.
Test [9] deals with HCT-15 colon.
Test [10] deals with HT29 colon.
For test [11], the system named is SNB-75 CNS.
Test [12] relates to SNB-19 CNS.
Test [13] deals with U251 CNS.
Test [14] relates to PC-3 prostate.
Test [15] concerns SK-MEL-5 melanoma.
Test [16] deals with UACC-62 melanoma.
Test [17] concerns LOX IMVI melanoma.
For test [18], the system named is SK-MEL-28 melanoma.
Test [19] relates to SF-268 CNS.
Test [20] relates to K-562 leukemia.

SMILES strings stand for the structures. Compounds without any hit were thinned out: in the full panel of roughly 83,000, 20% have a hit.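 Treatment: one concentration, 48 hours, 96-well format. Scoring: percent growth, with anything below 10 considered active.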 Unmarked numbers belong to inactive results. The source made the active and inactive calls.

This is an account of results in PubChem BioAssay (NCI).

`SCc1ccc(CS)cc1`: the growth in test [1] is 116%; in test [2], 106%; in test [3], 123%; in test [4], 112%; in test [5] it was 109%; in [6], 104%. The growth is 114% in test [7]; 106% in test [8]; 105% in test [9]; 120% in test [10]; 109% in test [11]; 115% in test [12]. Also, the growth in [13] was 101%; in [14], 98.1%; in test [15], 95.7%; in test [16], 105%; in test [17], 96.2%; in test [18], 112%.

As for `O=C(Cc1ccc(Nc2ccnc(C(F)(F)F)c2)cc1)N/N=C/c1ccccc1O`, the growth in test [1] is 39.3%; in [2] it was 38.8%; in test [3], 27.9%; in test [4] it was 49%; in test [19] it was 28.6%; in test [5] it was 30%. Moreover, the growth in test [6] was 24.1%; in test [7], 34.7%; in test [8] it was 8.64% (active); in test [9], 14.6%; in test [10] it was 75.4%; in [11], 30.8%. Moreover, the growth in test [12] was 31.1%; in test [13], 23.8%; in test [14], 71.1%; in [15], 10.8%; in test [16], 10.8%; in test [17], 9.12% (active). For the same compound, in test [18], the growth is 106%.

On to `CCCCC(CCc1ccccn1)C(=O)c1ccccc1` (stereo not drawn), for which the growth in [20] is 116%; in test [2] it was 119%; in test [3] it was 104%; in test [4], 109%; in [19] it was 122%; in test [5], 104%. Besides, the growth in test [6] was 107%; in test [7] it was 123%; in test [8], 108%; in [9] it was 107%; in [10], 109%; in [11], 89.8%. In addition, the growth in [12] was 110%; in [13] it was 114%; in test [14], 98.2%; in test [15] it was 103%; in test [16], 107%; in test [17], 96.5%. Further, in test [18], the growth was 108%.

As for `O=C(Nc1ccc(Br)cc1)Nc1ccccc1Cl`, the growth in test [1] is 91.1%; in test [20], 84.5%; in test [3] it was 72.5%; in test [4], 83%; in test [19] it was 93.8%; in test [6], 89.3%. Further, the growth was 88% in test [7]; 89.2% in test [8]; 87.1% in test [9]; 95.3% in test [10]; 77.8% in test [11]; 117% in [12]. The growth in [13] was 91.9%; in test [14] it was 83.9%; in [16] it was 56.5%; in test [17], 81.3%; in test [18] it was 107%.

Take `CN1CCN(c2ccc(N3Cc4ccccc4OC4=C3C(=O)c3c(O)ccc(O)c3C4=O)cn2)CC1`: the growth is -95.9% (active) in test [1]; -84.2% (active) in test [2]; -75.1% (active) in [3]; -93.6% (active) in test [4]; -6.04% (active) in [19]; -58.3% (active) in test [6]. The growth is -88.9% (active) in test [7]; -76.8% (active) in test [8]; -74.9% (active) in [9]; -42.8% (active) in [10]; -21.8% (active) in test [11]; 11% in [12]. The growth in test [13] was -4.98% (active); in test [14], 1.25% (active); in test [15], -61.9% (active); in [16], -59.9% (active); in test [17] it was -71.4% (active); in test [18] it was -60% (active).

As for `O=C(NCCNC(=O)c1cc(S(=O)(=O)NCCc2ccccc2)c(O)c(O)c1O)c1cc(S(=O)(=O)NCCc2ccccc2)c(O)c(O)c1O`, the growth is 77.1% in [1]; 94.3% in test [2]; 59.9% in test [3]; 78.1% in test [4]; 45.9% in test [19]; 20.3% in test [6]. In addition, the growth in test [7] is 86.1%; in [8], 44.4%; in test [9], 40.5%; in test [10] it was 108%; in test [11], 63%; in [12] it was 35.7%. The growth is 31.3% in test [13]; 40.2% in test [14]; 15.6% in [15]; -15% (active) in test [16]; 15% in test [17]; 54.2% in test [18].

Consider `C=CCN(CCOC(=O)c1ccc([N+](=O)[O-])cc1)CCOC(=O)c1ccc([N+](=O)[O-])cc1`, for which the growth in test [20] was 92.3%; in test [2], 98.8%; in test [3], 96.2%; in test [4], 138%; in test [19], 98%; in [5] it was 107%. Besides, the growth in [6] is 110%; in test [7] it was 97.8%; in test [8], 105%; in [9] it was 118%; in [10], 111%; in test [11], 83.7%. Also, the growth was 108% in test [12]; 103% in test [13]; 85.4% in [14]; 94.8% in test [15]; 110% in test [16]; 88.8% in test [17]. Besides, the growth in [18] is 106%.

On to `Fc1ccc2nc(-c3ccc(-c4noc(-c5ccc(Cl)cc5)n4)cc3)[nH]c2c1`, for which the growth was 98.5% in [1]; 92.5% in test [20]; 106% in test [3]; 110% in test [4]; 105% in [19]; 100% in test [6]. The growth in test [7] was 101%; in test [8] it was 107%; in test [9] it was 109%; in test [10], 103%; in test [12] it was 110%; in test [13], 103%. The growth was 102% in test [14]; 104% in [15]; 113% in [16]; 104% in test [17]; 128% in test [18].

Consider `CCN(CC)CCNc1c(C)cc(CO)c(Cl)c1C`, for which the growth in test [1] was 120%; in test [20], 115%; in test [3] it was 104%; in [4], 119%; in test [5], 104%; in test [6], 103%. Further, the growth in test [7] was 96.7%; in test [8], 110%; in test [9], 106%; in test [10] it was 97%; in [11], 90.2%; in test [12], 92.8%. Further, the growth in test [13] was 105%; in test [14], 97.9%; in test [15] it was 106%; in test [16] it was 102%; in test [17], 98.8%; in [18] it was 104%.
